In PubChem BioAssay AID652098 (National Center for Advancing Translational Sciences (NCATS), 2013):
Calls of active or inactive are those of the source.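 Rule for the calls: active = glucosylsphingosine level at or below 0.14 pmol/ug; inactive = the rest.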

Test: Extended Characterization of Activators of N370S glucocerebrosidase as a Potential Chaperone Treatment of Gaucher Disease: Glucosylsphingosine in Macrophages
Details: Gaucher patient macrophages, glucosylsphingosine LC-MS/MS; hits give low values
Excerpt: Glucocerebrosidase (GCase) catalyzes the hydrolysis of beta-glucocerebroside (GC) to glucose and ceramide in lysosomes. Mutations in the glucocerebrosidase gene result in Gaucher disease, an autosomal recessive lysosomal storage disorder. Many of the mutations encountered in patients with Gaucher disease are missense alterations that may cause misfolding, decreased stability and/or mistrafficking of this lysosomal protein. […] These inhibitors include iminosugar analogs and other inhibitors that were discovered as part of previous work. However, the enhancement of enzyme activity by the chaperone action of an enzyme inhibitor must be balanced against the direct inhibition of the enzyme. […] In this extended characterization of our probe, we have further characterized the activity of probes in relevant models of Gaucher disease. This assay attempts to quantitate glucosylsphingosine in patient-derived macrophages following compound incubation. NIH Chemical Genomics Center [NCGC] NIH Molecular Libraries Probe Production Centers Network [MLPCN] MLPCN Grant: MH086442 Assay Submitter (PI): Ellen Sidransky, NHGRI
Glucosylsphingosine was measured by liquid chromatography-tandem mass spectrometry as previously described by Tropak et al. Chembiochem 2008, 9, 2650-2662.

Compound | glucosylsphingosine level
C#Cc1ccc(NC(=O)c2cnn3c(C)cc(C)nc23)cc1 | 0.135 pmol/µg (active)
